Compound activity from PubChem.
Compounds with a hit are over-represented: about 10% of the library has one in this group of screens.
PNC assembly inh – perinucleolar compartment assembly inhibition. 140,000 tested, 3.1% active. PC3M PTB-GFP, PNC prevalence imaging, 16 h; active compounds read low. activity change (PNC), negative = inhibition, % at 10 µM;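 active means readout at or below -70, meaning at least 70% loss of cells showing the perinucleolar compartment, a nuclear body marking cancer cells; inconclusive means readout between -30 and a set limit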
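Read-out is percentage of cells bearing a perinucleolar compartment, from automated 20x imaging of fixed, Hoechst-stained PC3M PTB-GFP cells. Cells were seeded 4 h, then exposed 16 h to compound (23 nl of library stock) in duplicate plates.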
KinaseGlo FLuc – Kinase-Glo luciferase inhibition (counter-screen) | Q27757 | Kinase-Glo luciferase, ATP luminescence, 8 min | Potency, µM (highest dose often 38.3 µM), actives largely listed as inhibitors | 200,000 tested, 0.28% active | AID 1379; active means well fitted inhibition curve with a large enough effect; inconclusive means small, poorly fitted or top-dose-only effect; further: nearly all actives have a fitted effect of over 60% in size
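Recombinant Kinase-Glo luciferase, 10 uM ATP (linear range), luciferin; imidazole pH 7.2 / KCl / MgCl2 / Tween / BSA buffer; 8 min RT; luminescence.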
HPGD block – HPGD (human) dehydrogenase inhibition; Potency, µM, actives largely listed as inhibitors; purified HPGD, NADH fluorescence kinetic, PGE2 substrate; 150,000 tested, 4.3% active
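NADH formation kinetics: reaction with 30 uM PGE2 and 1 mM NAD+ (final), 20 nM enzyme, Tris-HCl pH 8 with Tween 20, after 15 min compound preincubation at room temperature. Fluorescence change, last versus first of five reads.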
LMNA splice mod – changes lamin A minigene splicing in HeLa cells; HeLa LMNA splicing GFP/RFP minigene ratio, 48 h; Potency, µM (highest dose often 46.1 µM), most hits filed as inhibitors; 200,000 tested, 0.01% active; AID 1487; active means well fitted inhibition curve with a large enough effect in the signal ratio, with a control signal flat, not every such curve was filed as active; inconclusive means small, poorly fitted or top-dose-only effect, or effect the other way, or a change in a side signal; the % refers to the signal ratio
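Read-out is the ratio of GFP to DsRed2 object intensity, acquired by 488 nm laser-scanning cytometry on HeLa lamin A-EGFP minigene reporter cells. Compound incubation 48 hrs at 37 °C in Opti-MEM with 2% FBS; DMSO 0.5% final.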
ALDH1A1 block – inhibitors of human aldehyde dehydrogenase 1A1. 220,000 tested, 7.3% active. AID 1030. Purified ALDH1A1, NADH fluorescence, propionaldehyde substrate. Potency, µM (titrated, usually from 75.3 µM), hits mostly inhibitors. P00352
Target sequence (P00352 whole entry, looked up): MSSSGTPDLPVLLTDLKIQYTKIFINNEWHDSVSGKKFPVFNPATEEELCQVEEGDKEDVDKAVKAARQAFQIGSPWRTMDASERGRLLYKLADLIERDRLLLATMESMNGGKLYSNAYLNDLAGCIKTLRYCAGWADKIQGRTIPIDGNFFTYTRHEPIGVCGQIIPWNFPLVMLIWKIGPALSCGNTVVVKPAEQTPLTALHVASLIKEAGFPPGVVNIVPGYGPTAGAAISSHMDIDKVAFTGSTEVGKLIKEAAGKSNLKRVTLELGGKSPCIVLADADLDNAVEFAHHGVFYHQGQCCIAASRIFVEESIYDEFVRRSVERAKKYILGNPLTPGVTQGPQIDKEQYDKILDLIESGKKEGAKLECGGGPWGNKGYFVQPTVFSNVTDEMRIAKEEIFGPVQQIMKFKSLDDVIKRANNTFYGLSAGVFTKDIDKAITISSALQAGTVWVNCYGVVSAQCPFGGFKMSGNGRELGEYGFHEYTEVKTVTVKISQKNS
A number is an active result; - = inactive; ? = inconclusive; . = no result given; [ ] = another dose, or the depositor's remark. Unless noted, the call rests on the fitted dose curve; in most records, active means well fitted inhibition curve with a large enough effect (not every such curve was filed as active); inconclusive means small, poorly fitted or top-dose-only effect, or another doubt; inactive means no such curve, though single readings can be large or run the other way.

SMILES | PNC assembly inh | KinaseGlo FLuc | HPGD block | LMNA splice mod | ALDH1A1 block
Cc1ccc(S(=O)(=O)CC(=O)N2CCN(c3nc4c(F)cccc4s3)CC2)cc1 | . | . | . | - | .
Cc1c(Cl)cccc1NC(=O)CSc1nc(=O)n(Cc2ccccn2)c2c1CCC2 | . | . | . | - | .
O=C(Nc1sc2c(c1C(=O)O)CCC2)c1ccc(F)cc1 | . | - | . | - | -
Cc1ccc(S(=O)(=O)N2CCCOC2CNC(=O)C(=O)NCc2cccs2)cc1 (centres undefined) | - | - | - | - | 11.2µM
CC/C=C\C/C=C\C/C=C\C/C=C\C/C=C\C/C=C\CCC(=O)O | . | - | - | . | 22µM
O=C(C(Cl)Cl)N1c2ccccc2OCC1c1ccccc1 (centres undefined) | ? | - | - | - | 1.3µM
O=C(O)c1cc(N/N=C/c2ccc3c(c2)OCO3)ccc1Cl | . | - | . | . | ?
O=C(O)c1cccc(N2C(=O)c3cccc(Oc4ccc(Cl)cc4)c3C2=O)c1 | - | - | 25µM | - | -
O=C(c1cccc(F)c1)N1CCC[C@@]2(CCN(Cc3ccccc3)C2)C1 | . | - | 17.8µM | . | -
Cc1ccc(-c2ccc(=O)n(CC(=O)N3CCN(c4cccc(C)c4)C(C)C3)n2)cc1 (centres undefined) | - | - | - | - | -
OCC1O[C@@H](OC2C(O)C(CO)O[C@@]2(CO)O[C@@H]2OC(CO)C(O)C(O)C2O)C(O)C(O)C1O (some centres undefined) | . | - | - | - | -
Cc1ccc(S(=O)(=O)N2CCN(C(=O)N3CCOCC3)C2c2ccc(N(C)C)cc2)cc1 (centres undefined) | ? | - | - | - | 0.631µM
Cc1cccc(C(=O)NC(=S)NNC(=O)COc2ccc(Cl)cc2)c1 | . | - | . | ? | 9.5µM
COc1cc(OC)cc(C(=O)NNC(=S)Nc2ccccc2OC)c1 | - | - | - | - | 22.4µM
CCCCNC(=O)CSc1nc2cc3c(cc2c(=O)n1CCCC(=O)NCc1ccc2c(c1)OCO2)OCO3 | . | . | . | - | .
CC(=O)N1C(=O)C2(C(C#N)=C(N)Oc3cc(C)oc(=O)c32)c2ccccc21 (centres undefined) | -114.9 | - | - | - | -
COc1cccc(-n2c(=O)c3c(C)c(C(=O)N(C)C)sc3n(CC(=O)Nc3ccc(C)cc3Cl)c2=O)c1 | . | . | . | - | .
CCCC(=O)OC(=O)CCC | . | . | - | . | ?
CCOc1ccc2ncc(S(=O)(=O)c3ccc(C)cc3)c(N3CCC4(CC3)OCCO4)c2c1 | ? | . | . | ? | 3.16µM
N#CC1=C(Nc2ccccc2)SC=C(c2ccc(Cl)c(Cl)c2)N=C1N1CCOCC1 | - | - | - | -[0.0737 µM] | ?
CC(=O)OCC1OC(c2ccc3c(c2)OCO3)C=CC1OC(C)=O (centres undefined) | . | . | . | . | -[13.5 µM]
CCOc1ccc(CNC(=O)C2CCN(C(=O)N3CC(CC)Oc4ccc(C)cc43)CC2)cc1OC (centres undefined) | . | . | . | - | .
CCCCn1c(=N)c(S(=O)(=O)c2ccc(C)cc2)cc2c(=O)n3cc(C)ccc3nc21 | . | . | . | - | .
COc1ccc(NC(=O)CNc2cc(S(=O)(=O)N3CCOCC3)ccc2NCC2CCCO2)cc1 (centres undefined) | . | - | . | - | 7.08µM
c1ccc(Cc2nnc3sc(Nc4ccccc4)nn23)cc1 | - | - | - | - | -
SMILES | PNC assembly inh | KinaseGlo FLuc | HPGD block | LMNA splice mod | ALDH1A1 block
CCN(C(=O)c1cc(S(=O)(=O)N2CCCC2)cn1C)c1ccc(OC)cc1 | . | . | . | - | .
Cc1cccc(N2CCN(C(=O)Cn3sc4nc(C)cc(C)c4c3=O)CC2C)c1 (centres undefined) | - | - | 3.16µM | - | 3.55µM
COc1ccc(S(=O)(=O)N2CCSC2c2ccc(OC)c(OC)c2)cc1 (centres undefined) | - | - | - | ? | ?
O=C(NCc1ccc(Cl)cc1)c1ccc(Cl)cc1[N+](=O)[O-] | - | - | 15.8µM | - | -
CCOC(=O)C1CCCN(C(=O)c2ccc(C)cc2O)C1 (centres undefined) | - | - | 14.1µM | - | ?
CC(O)c1nc2ccccc2n1CC(=O)Nc1ccc2c(c1)OCCO2 (centres undefined) | . | - | . | - | -
CC1=NNC(=O)/C1=C\c1cn(-c2ccccc2)nc1-c1cccs1 | - | - | 16µM | ? | ?
O=C(O)/C=C/C(=O)NCCc1ccccc1 | . | - | . | . | -
COc1ccc(NC(=O)N2CCC3(CC2)CCN(S(C)(=O)=O)CC3)cc1 | . | - | - | . | -
O=C(NCc1cccs1)C1CCCN(S(=O)(=O)c2ccc3c(c2)OCO3)C1 (centres undefined) | ? | . | . | - | -
C=CCNC(=O)c1ccc2nccnc2c1 | ? | - | 15.8µM | - | -
Cc1cc(C)c(NC(=O)C2CCCN2CCOC(=O)c2cccc([N+](=O)[O-])c2)c(C)c1 (centres undefined) | - | - | - | - | 39.8µM
Cc1cnc(CNc2cc(-c3ccoc3)ncn2)cn1 | . | - | - | - | ?
O=C1C=CC(=O)N1c1cccc(-c2ccccc2)c1 | . | . | . | . | 0.02µM
CC(C)CNC(=S)NC(=O)c1ccc(Cl)cc1Cl | - | . | . | - | 22µM
CCOC(=O)N(CC)OC(=O)Nc1ccc(Cl)cc1 | - | - | - | - | 4.5µM
O=C(c1cccc(F)c1)N1CCC2(CCCN(c3cccc(-c4ccccc4)c3)C2)CC1 | . | - | - | . | 11.2µM
Cn1c(-c2cccc(Br)c2)cnc1NCc1cccnc1 | - | - | - | - | 11µM
Cc1ccc(CNc2ccc(O)cc2)cc1 | - | - | ? | ? | 10µM
Brc1cccc(OCCN2CCCCC2)c1 | - | - | - | - | -
CC1=CC2C(=O)c3cccc(O)c3C(=O)C2C(O)=C1 (centres undefined) | . | - | - | . | ?
CC1CCC2(CC1)NC(=S)N(c1ccccc1)N2 (centres undefined) | - | - | - | ? | 15.8µM
CC(C)[C@@H](OCc1ccccc1)[C@H](C)/C=N\OC[C@@H](O)[C@@H]1O[C@@H]2OC(C)(C)O[C@@H]2[C@H]1O | . | . | . | . | -[13.5 µM]
CC(C)[C@@H](CC(=O)N[C@@H]1CCCC[C@H]1C(=O)N[C@H](CC(=O)N[C@@H](CCC(=O)O)CC(=O)O)Cc1c[nH]c2ccccc12)NC(=O)C[C@H](CO)NC(=O)[C@@H]1CCCC[C@H]1N | . | - | - | . | -
COc1ccc(CCNC(=O)C2CCN(C(=O)c3cccs3)CC2)cc1 | . | - | . | ? | 0.398µM
SMILES | PNC assembly inh | KinaseGlo FLuc | HPGD block | LMNA splice mod | ALDH1A1 block
CCCCC/C=C\C/C=C\C/C=C\C=C\C(=O)CCCC(=O)O | . | - | - | . | -
O=C(c1ccccc1)N1CCN(C(=S)NCc2ccc3c(c2)OCO3)CC1 | - | - | 31.6µM | ? | 17.8µM
O=S(=O)(c1ccc(Cl)cc1)N1CCSC1c1ccco1 (centres undefined) | - | - | - | - | ?
Cc1cc(C)cc(NS(=O)(=O)c2ccc(NC(=S)NC(=O)c3cccs3)cc2)c1 | ? | - | - | ? | 10µM
CCN(CC)C(=O)C1CCCc2c1[nH]c1ccc(Cl)cc21 (centres undefined) | -93 | - | - | ? | -
COc1ccc(NC(=S)N(CCc2c(C)[nH]c3ccc(C)cc23)Cc2ccco2)cc1 | - | - | - | ? | ?
CCN(CC)S(=O)(=O)c1ccc2c(c1)nc(CCC(=O)OCC(=O)Nc1cc(OC)cc(OC)c1)n2C | - | - | - | - | ?
COc1ccccc1NC(C)=O | - | - | - | - | -
COc1ccc(S(=O)(=O)NCCS(=O)(=O)N2CCN(c3ccccc3)CC2)cc1OC | . | . | . | - | .
Nc1nc(SC/C=C\c2ccccc2)c2[nH]cnc2n1 | . | -[7.66 µM] | - | . | -[13.5 µM]
CC(NC(=O)CCCN1C(=O)CCn2nc(-c3cn(C)c4ccccc34)cc21)c1ccccc1 (centres undefined) | . | . | . | - | .
COc1cccc(CNC(=O)CN2C(=O)N(c3cccc(Cl)c3)S(=O)(=O)c3ccccc32)c1OC | . | . | . | - | .
O=C(/C(=C/c1ccccc1)c1ccccc1)N1CCCCC1 | - | - | 0.71µM | -[0.0737 µM] | -
